Assay results reported in PubChem BioAssay (NCI).
This is part of a sample that, as a whole, favours compounds with a hit. Of some 83,000 tested, about 20% had one in any assay.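 Negative percent growth values reflect cell death: -40 means 40% of the cells present at the start died, and -100 means all died.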 Values without a mark were called inactive. Calls of active or inactive are those of the source. How the source made its calls: active means growth percent below 10; inactive means the rest.

How the values were obtained:
Assay in all cases: NCI-60 one-dose screen, 48 h (100 = growth as untreated, 0 = no growth, -100 = all killed)
Details in all cases: 10 µM unless noted
T-47D breast = tested on: T-47D breast
BT-549 breast = tested on: BT-549 breast
MDA-MB-435 melanoma = tested on: MDA-MB-435 melanoma
SW-620 colon = tested on: SW-620 colon
MCF7 breast = tested on: MCF7 breast
HCT-116 colon = tested on: HCT-116 colon
HCC-2998 colon = tested on: HCC-2998 colon
KM12 colon = tested on: KM12 colon

SMILES | growth (T-47D breast) | growth (BT-549 breast) | growth (MDA-MB-435 melanoma) | growth (SW-620 colon) | growth (MCF7 breast) | growth (HCT-116 colon) | growth (HCC-2998 colon) | growth (KM12 colon)
Brc1ccc(-n2cc(-c3nn[nH]n3)c(-c3cccs3)n2)cc1 | 95.6% | 95.3% | 106% | 102% | 90.1% | 91.5% | 105% | 103%
CC1(C)CC2=C3C=C[C@@H]4[C@@]5(C)CCC(=O)C(C)(C)[C@@H]5CC[C@@]4(C)[C@]3(C)CC[C@@]2(C(=O)O)CC1=O | 74.4% | 41.5% | 49.4% | 66.9% | 57.3% | 64.6% | 84.3% | 78.3%
COC1C[C@H](O[C@@H]2C[C@H](O[C@@H]3C[C@H](O[C@@H]4C(=O)c5c(cc6cc(O[C@H]7C[C@@H](O[C@H]8C[C@@H](O)[C@H](O)C(C)O8)[C@H](O)C(C)O7)c(C)c(O)c6c5O)C[C@H]4C(OC)C(=O)[C@@H](O)[C@@H](C)O)OC(C)[C@H]3O)OC(C)[C@@H]2O)OC(C)[C@@H]1O (some centres not stated) | -4.81% (active) | -20.4% (active) | -62% (active) | 9.73% (active) | 4.52% (active) | 4.82% (active) | -18.8% (active) | 4.61% (active)
O=C(/C=C/c1ccc(Cl)cc1)c1cccc(Nc2nc(Nc3ccccc3)nc(Nc3ccccc3)n2)c1 | 55.6% | 118% | 102% | 98.8% | -16.9% (active) | 29.5% | 88.8% | 86%
CS(=O)(=O)Nc1cc(-c2ccc3ncnc(Nc4ccc5c(cnn5Cc5ccccn5)c4)c3c2)cnc1Cl | 18.5% | 56.7% | 77.5% | 84.3% | 36% | 92.9% | 80.4% | 95.4%
O=C1/C(=C/c2cccs2)SC(=S)N1CCCN1CCOCC1 | 67.4% | 102% | 92.1% | 101% | 73.8% | 87.8% | 112% | 96.8%
N#Cc1cnc(NCCc2ccncc2)nc1-n1cnc2ccccc21 | 54.5% | 48.5% | 69% | 58.8% | 64.4% | 24.8% | 58.5% | 25.9%
CCOC(=O)C(=Cc1cccc(Br)c1)C(=O)OCC | 1.63% (active) | 28% | 23.7% | 25.9% | 11% | 14% | 101% | 11.9%
O=C(CSc1nnc2n1S(=O)(=O)c1ccccc1N2c1ccccc1)Nc1nc2ccc(F)cc2s1 | 98.4% | 97.1% | 101% | 109% | 93.5% | 93.5% | 95.6% | 108%
Cc1cc(Cl)ccc1NC(=O)c1cc2ccccc2cc1O | 12.6% | 26.6% | 30.1% | 11.2% | 2.86% (active) | 7.95% (active) | 15% | 7.04% (active)
COc1ccc2nc3ccc(OC)cc3c(SCCCN)c2c1 | 76.5% | 95.5% | 87.3% | 18.3% | 28.7% | -49.8% (active) | 105% | 83.2%
C#Cc1ccc(NC(=O)c2ccc(/C=C/C(=O)c3nccn3C)cc2)cc1 | 0.0135% (active) | -78.5% (active) | -44.7% (active) | -73.3% (active) | -45.4% (active) | -62.6% (active) | -89.2% (active) | -64.1% (active)
Brc1c2c(c(Br)c3ccccc13)CCCC2 | 84.4% | 112% | 111% | 103% | 96% | 91.4% | 110% | 102%
COc1ccc(-c2csc(NC(=O)CSc3nc(-c4ccccc4)cc(=O)[nH]3)n2)cc1 | 15.1% | 8.89% (active) | 49.9% | 93.5% | 50.7% | 35.8% | 83.5% | 73.9%
O=C1C(Cl)=C(Nc2ccc(O)cc2)C(=O)N1Cc1ccc(Cl)cc1 | 66.5% | 43.2% | -30.6% (active) | 17.6% | 18.1% | 30.9% | 79.9% | 14.9%
O=C(Nn1c2c(sc1=Nc1ccccc1)C(=O)c1ccccc1C2=O)c1cc2ccc1CCc1ccc(cc1)CC2 | 71.1% | 67.9% | -72.5% (active) | 75.9% | 45.6% | 60.9% | 86.8% | 78.8%
N#CC1CCc2c(c(-c3cn[nH]c3C(F)(F)F)nc3c(F)cc4[nH]ncc4c23)C1 (configuration not stated) | 1.96% (active) | -11.6% (active) | 7.99% (active) | 8.48% (active) | 12.9% | 5.5% (active) | 44% | 13.6%
CNC(=O)c1cc(Oc2ccc3nc(NC(C)=O)sc3c2)ccn1 | 90.7% | 96.9% | 102% | 112% | 98.9% | 89.2% | 107% | 98.2%
CCc1ccc(Oc2cn[nH]c2-c2ccc(OCCc3ccc(F)cc3)cc2O)cc1 | 34.5% | 107% | 91.6% | 94.1% | 85.3% | 71.9% | 98.5% | 84.8%
CCCCC[C@@H]1Cc2cc(O)c(C(=O)O)c3c2[C@H](C[C@]2(OC[C@@H](CC(=O)[C@@](C)(CC)C(=O)OC)[C@@H]2C)O3)O1 | 98.5% | 121% | 117% | 111% | 99.3% | 111% | 133% | 105%
O=C(Nc1nc2ccc(F)cc2s1)c1cccnc1Nc1ccc(Cl)cc1 | -0.413% (active) | 31.8% | 29.2% | 49.8% | 17.7% | 14.2% | 31.1% | 31.3%
COc1ccc(-c2csc(N(C(=O)N3CCN(c4cc5c(cc4F)c(=O)c(C(=O)O)cn5C4CC4)CC3)c3ccccc3)n2)cc1 | 17.1% | -4.67% (active) | 16.9% | 17.4% | 8.74% (active) | 6.33% (active) | 24.1% | 5.96% (active)
CN1CCN(c2ccc(NC(=O)c3cncnc3Nc3ccc(OCc4ccccn4)c(Cl)c3)cc2)CC1 | 53.7% | 77.9% | -60.2% (active) | 4.15% (active) | 26.5% | -48% (active) | 67.4% | 49.3%
N#Cc1c(-c2ccc(Cl)cc2)nc(NN=Cc2cccc(O)c2)nc1N1CCOCC1 | 64.6% | 73.1% | 87% | 64.8% | 60.1% | 57.9% | 103% | 81%
CCCCCCCCn1ccc2cc(NC(=O)CN3CCN(c4nc(C)cc(Cl)n4)CC3)ccc21 | 83.4% | 101% | 97.7% | 90.2% | 78.1% | 82.2% | 103% | 91.9%
COC(=O)/C(CCC=C(C)C)=C1\[C@@H](OC(C)=O)C[C@@]2(C)[C@H]1C[C@@H](O)[C@H]1[C@@]3(C)CC[C@H](NCCN)[C@@H](C)[C@@H]3CC[C@@]12C | 83.2% | 84.8% | 93.6% | 85.4% | 72.3% | 36.8% | 91.3% | 88.9%
Cc1cc(=O)[nH]c2c(C#N)cnn12 | 99.6% | 107% | 104% | 92.4% | 93.2% | 98.5% | 101% | 107%
C=C(C)[C@@H]1CC[C@]2(C)[C@H](CC=C3[C@@H]4[C@H](C)[C@@H](C)CC[C@]4(CO)CC[C@]32C)[C@@]1(C)CCCN | -34.1% (active) | 55.3% | -60.3% (active) | -74.8% (active) | 0.962% (active) | -57.8% (active) | -93.3% (active) | -41.3% (active)
Cc1nc2c(=O)[nH]c(SCC(=O)Nc3cccc(F)c3)nc2[nH]c1=O | 97.1% | 104% | 103% | 101% | 92.7% | 103% | 104% | 105%
